We go through 17 molecules from the supplement of paper PMC8726507.

The subject of the experiment is Plasmodium falciparum NF54-HGL (transmission to Anopheles stephensi). As to the kind of experiment: percentage of barcode signal found in uninfected mosquitoes (transmission-blocking activity); higher = stronger blocking of transmission to mosquito, active = 80 or more. Particulars: 10 µM; gametocyte preincubation time 24 h; readout time post-feed 8 days. As to the method: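 The mixture was fed to Anopheles stephensi in 96-well plates as blood meals tagged with DNA-barcoded Asaia bacteria. Eight days later, mosquitoes were classed infected or uninfected by luminescence (mean + 5 SD of unfed controls). Barcodes were quantified by Luminex MagPlex-TAG in the pooled uninfected and infected Asaia cultures, background-corrected, and the score is % of barcode signal in uninfected mosquitoes = 100*Iu/(Iu+Ii).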
As for `O=C(NC1CC1)c1ccc(N2CCC(Cc3ccccc3)CC2)nc1`, the “percentage of barcode signal found in uninfected mosquitoes” value (“percentage of barcode signal found” below) is 77.8% (inactive). `CC(Oc1cccc(Cl)c1)C(=O)Nc1ccc2oc(-c3ccncc3)nc2c1` (configuration not stated): the “percentage of barcode signal found” value is 47.8% (inactive). In the case of `CC1CCCCN1C(=O)NCCc1coc(-c2ccc(F)cc2)n1` (configuration not stated) it was 42% (inactive); in that of `CCc1cc(=O)n(C)c(SC(C)C(=O)Nc2ccc(F)cc2)n1` (configuration not stated), 48.5% (inactive); in that of `COc1ccc(C2(C(=O)Nc3ccc(Br)cc3)CCCC2)cc1`, 15.2% (inactive). Take `CC1=NN(c2nc3ccccc3s2)C(=O)C1Cc1cccc2ccccc12` (configuration not stated): the “percentage of barcode signal found” value is 0.165% (inactive). Consider `Cc1nn2c(=O)c3c([nH]c2c1-c1ccc(Cl)cc1)CCCC3`, for which the “percentage of barcode signal found” value was 40.4% (inactive). The figure for `Cc1cnc(CCNC(=O)c2cc(-c3ccc(Cl)cc3)cs2)[nH]1` is 7.14% (inactive). Consider `c1coc(CNc2nc(N3CCCCC3)nc3ccccc23)c1`, for which the “percentage of barcode signal found” value was 38.7% (inactive). As to `CC(C)(C)OC(=O)N1CCN(c2nccc(-c3ccc(-c4ccc(Cl)cc4)s3)n2)CC1`, the “percentage of barcode signal found” value is 20.6% (inactive).

Regarding `N=C(N)Nc1ccc(-c2ccc(-c3ccc(N=C(N)N)c(Cl)c3)o2)cc1Cl`, the “percentage of barcode signal found” value is 101% (active). As to `O=C(COc1cccc(F)c1)Nc1nc(-c2ccccn2)cs1`, the “percentage of barcode signal found” value is 38.7% (inactive). In the case of `O=C(NCc1ccoc1)N1CCN(Cc2ccc3c(c2)OCO3)CC1`, the “percentage of barcode signal found” value was 25.5% (inactive). In the case of `COC(=O)c1cccc2oc(-c3cccc(OC)c3NC(=O)c3cc(-c4ccccc4)on3)nc12` it was 31% (inactive). For `O=C1Nc2ccc(Br)cc2C12NCCc1c2[nH]c2ccccc12` (configuration not stated), the “percentage of barcode signal found” value was 27.2% (inactive). With `Nc1ncnc2c1ncn2[C@@H]1O[C@H](COS(=O)(=O)NC(=O)c2ccccc2O)[C@@H](O)[C@H]1O`, the “percentage of barcode signal found” value was -0.124% (inactive). The figure for `O=C(NC1CCN(c2ccnc3ccccc23)C1)c1cccc(C(F)(F)F)c1` (configuration not stated) is 71.6% (inactive).
